# Screens (PubChem BioAssay)
# A selection: hits, their analogues and other compounds. The true share with any hit is near 17%.
# TDP1 cell CPT = qHTS for Inhibitors of human tyrosyl-DNA phosphodiesterase 1 (TDP1): qHTS in cells in presence of CPT. Potency, µM (top dose mostly 46.2 µM), for the others: at the top dose activity change, negative = growth inhibition, usual class: inhibitors. chicken DT40 Tdp1-/-;hTDP1 cells + 20 nM CPT, ATP luminescence, 48 h. hit rate 12% among 420,000; note: % is set by controls: 0 for no effect and ±100 for the full control effect; nearly all actives have a fitted effect of over 55% in size
#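 Chicken DT40 Tdp1-/- cells stably complemented with human TDP1 were seeded at 400 cells/well in medium containing 20 nM camptothecin, exposed to pin-transferred compounds, and grown at 37 °C for at least 48 hr. Viability was read as ATP luminescence.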
# HT1080 IDH1KD tx = qHTS for induction of synthetic lethality in tumor cells producing 2HG: qHTS for the HT-1080-IDH1KD cell line. hit rate 2% among 360,000. HT-1080 IDH1 knockdown viability, ATP luminescence, 48 h. Potency, µM (doses to about 46.1 µM), for the others: at the highest dose activity, negative = toxicity, actives largely listed as cytotoxic;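 note: 0% = DMSO wells and -100% = cell-free medium wells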
#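 Luminescent ATP read-out (CellTiter-Glo, 10 min at room temperature) after 48 h compound exposure at 37 °C gave viability of IDH1-knockdown HT-1080 cells. Activity was normalised to DMSO and cell-free wells, then fitted as concentration-response curves.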
# HepG2 viability = qHTS for Inhibitors of TGF-b: Cytotox Counterscreen; HepG2 CAGA-GFP viability, ATP luminescence, 18 h; Potency, µM (doses to about 46.1 µM), for the others: at the top dose activity change, negative = cytotoxicity, actives largely listed as cytotoxic; hit rate 0.76% among 410,000
#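 CellTiter-Glo luminescence gave cytotoxicity after 18 hours at 37 degrees C. The cells were HepG2 CAGA-GFP in 1% FBS DMEM, stimulated with 500 pg/mL TGF-beta after compound addition. %Activity was normalised to no-cell wells (complete cell-killing) and DMSO (no toxicity), and curves were fitted and classified.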
# DT40 TDP1 no CPT = qHTS for Inhibitors of human tyrosyl-DNA phosphodiesterase 1 (TDP1): qHTS in cells in absence of CPT; DT40 Tdp1-/- hTDP1 cells, no CPT, ATP luminescence, 48 h; Potency, µM (highest dose often 46.2 µM), inactives show at the highest dose activity change, negative = growth inhibition, usual class: inhibitors; hit rate 15% among 420,000; AID 686978, 2013; note: % is set by controls: 0 for no effect and ±100 for the full control effect; nearly all actives have a fitted effect of over 55% in size
#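 Chicken DT40 Tdp1-/- cells complemented with human TDP1, screened without camptothecin (DMSO vehicle only), 400 cells/well. Compounds pin-transferred, cells incubated at 37 °C for at least 48 hr. Growth read as ATP-dependent luminescence (CellTiter-Glo, 30 min at RT).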
# HT1080NT lethal = qHTS for induction of synthetic lethality in tumor cells producing 2HG: qHTS for the HT-1080-NT fibrosarcoma cell line; HT-1080-NT fibrosarcoma viability, CellTiter-Glo ATP luminescence, 48 h; Potency, µM (doses to about 46.1 µM), for the others: at the top dose activity, negative = less viability, usual class: cytotoxic; hit rate 1.6% among 360,000; AID 686970, 2013;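 note: NT is the 2HG producing partner of a matched IDH1 knockdown line; 0% = DMSO-treated cells and -100% = media-only wells without cells; nearly all actives have a fitted effect of over 55% in size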
#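 HT-1080-NT; 750 cells/well; 5% FBS RPMI; 48 h compound, 37 degrees C; CellTiter-Glo luminescence; curve fitting and curve-class assignment.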
# TGFb SMAD3 inh = qHTS for Inhibitors of TGF-b; HepG2 CAGA-GFP TGF-b/SMAD3 reporter, GFP fluorescence, 18 h; TGF-beta stimulated, 500 pg/mL final; Potency, µM (doses to about 46.1 µM), for the others: at the top dose activity, negative = inhibition, usual class: inhibitors; hit rate 1.2% among 410,000; note: % is set by controls: 0 for no effect and ±100 for the full control effect; nearly all actives have a fitted effect of over 65% in size
#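 HEPG2 CAGA-GFP, 1000 cells/well; 2 h settle, 37 C; cpd via pin tool; TGF-b 500 pg/mL final; 18 h, 37 C; GFP imaging ex488/em500-530; %Activity normalised to -TGF-b and +DMSO controls; CRC fit, curve class.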
# * marks the source's active call; other numbers are inactive results; ? = inconclusive; nt = no result shown. Calls come from the whole dose curve; as a rule, active = well fitted curve in the direction sought with a large enough effect; inconclusive = small, poorly fitted or top-dose-only effect, or another doubt; inactive = no such curve, though single readings can be large; an effect the other way counts as inactive or inconclusive. Potency is the fitted concentration of half-maximal effect.
SMILES,TDP1 cell CPT,HT1080 IDH1KD tx,HepG2 viability,DT40 TDP1 no CPT,HT1080NT lethal,TGFb SMAD3 inh
Cc1ccc(Nc2nc(-c3sc(NC(=O)c4ccco4)nc3C)cs2)cc1,?,-2.4%,-3.0%,13µM*,-8.1%,?
Cc1c(C(=O)NCC(C)(C)CN(C)C)cnn1-c1nccc(-c2ccccc2F)n1,8.6%,nt,nt,-2.6%,nt,nt
N#C/C(=C\c1ccc(OC(=O)c2ccc(Cl)s2)cc1)c1nc2ccccc2[nH]1,?,4.5%,2.3%,?,4.7%,75.6%
O=C(Nc1ccc(F)c(Cl)c1)c1csc([C@H]2C[C@H](O)[C@@H](CO)O2)n1,20.6µM*,0.0%,2.8%,?,1.3%,8.8%
COc1ccc(C(=O)N2CCC(C(N)=O)CC2)cc1S(=O)(=O)N1CCCC1,3.1%,5.1%,3.9%,4.9%,21.0%,15.3%
CC(C)CN1CCC2(CC1)CCN(C(=O)c1cnccn1)CC2,9.4%,nt,nt,-3.9%,nt,nt
Cc1ccc2c(c1)cc(CN(Cc1ccco1)C(=O)N1CCOCC1)c1nnnn12,?,-10.6%,-11.0%,-11.3%,-0.4%,3.3%
CCOC(=O)C1CCCN(CCc2ccccc2)C1 (stereo not drawn),-5.9%,6.1%,2.2%,-4.2%,5.2%,0.8%
COc1cccc(NC(=O)c2ccc3c(c2)OCCO3)c1,?,?,14.1µM*,?,?,-23.5%
CCS(=O)(=O)N1CCN(c2ccnc3cc(Cl)ccc23)CC1,-7.9%,-7.7%,18.5%,?,-12.0%,4.4%
COCCNc1nc(Oc2ccc(CC(=O)OC)cc2)c2sc(-c3ccccc3)cc2n1,?,-14.9%,-44.6%,18.4µM*,-3.1%,26.5%
COc1ccc(C(=O)Nc2nnc(-c3cccs3)s2)cc1,10.3µM*,?,-22.6%,11.6µM*,-25.9%,-4.4%
CCCCn1c(=O)[nH]c(=O)c2c1nc(-c1ccccc1F)n2Cc1ccccc1OC,23.1µM*,-7.4%,7.5%,?,-3.7%,?
COc1cccc(CN2CCNC(=O)C2CC(=O)NCCn2cccn2)c1OC (stereo not drawn),-8.0%,7.0%,1.4%,8.9%,25.7%,-1.3%
Cc1cc(NC(=O)c2ccc(OCC3CCCO3)cc2)ccc1Br (stereo not drawn),20.6µM*,?,-27.0%,14.6µM*,-10.8%,-8.7%
COc1ccc(OC)c(CNS(=O)(=O)c2ccc3[nH]c4c(c3c2)CCCCC4)c1,nt,nt,-19.2%,nt,nt,?
CNC(=O)c1sccc1SCc1ccc(Cl)cc1Cl,20.6µM*,-21.0%,-20.2%,18.4µM*,-8.0%,?
CC(NC(=O)/C(C#N)=C/c1ccc(OCC(=O)O)cc1)c1ccccc1 (stereo not drawn),0.9%,-2.3%,18.2%,-6.5%,2.2%,22.9%
COc1ccc(NC(=O)C2CC(=O)OC23CCCCC3)cc1 (stereo not drawn),-20.5%,-2.9%,-4.0%,-20.9%,-3.5%,0.0%
CCOc1cc(/C=C2/SC(=Nc3ccccc3)N(Cc3cccnc3)C2=O)ccc1OCC#N,16.4µM*,?,-2.4%,23.1µM*,-16.5%,20.1%
COc1ccc(-c2c[n+](CC(=O)c3cccs3)c3n2CCC3)cc1,25.9µM*,-14.6%,-14.6%,16.4µM*,-9.0%,19.4%
Cc1ccc(-c2noc(-c3nnn(CC(=O)Nc4cccc(C(F)(F)F)c4)c3N)n2)cc1,2.06µM*,nt,-9.9%,2.06µM*,nt,nt
CC(C)CC(=O)NC(=S)Nc1ccccc1C(=O)Nc1ccccc1,-30.6%,-4.6%,2.2%,-6.3%,13.2%,-12.5%
Cc1nc2ccccc2nc1/C=C/c1ccc(N(C)C)cc1,0.501µM*,nt,-84.6%,0.501µM*,nt,-13.5%
CC1(C(=O)NCc2ccc(C(F)(F)F)cc2)CCN1Cc1cc2ccccc2o1 (stereo not drawn),20.6µM*,?,-50.0%,18.4µM*,-18.4%,?
SMILES,TDP1 cell CPT,HT1080 IDH1KD tx,HepG2 viability,DT40 TDP1 no CPT,HT1080NT lethal,TGFb SMAD3 inh
CCOC(=O)c1cccc(NC(=O)C2CCCN(S(=O)(=O)c3c(C)n[nH]c3C)C2)c1 (stereo not drawn),?,-10.8%,-31.8%,?,-14.0%,-20.1%
CCCCCCn1c(SCCCC)nc2c1c(=O)[nH]c(=O)n2C,-12.9%,-3.8%,2.7%,?,1.9%,9.5%
Cc1cc(C)c(NC(=O)CSc2n[nH]c(-c3ccccc3Cl)n2)c(C)c1,?,nt,-6.0%,6.51µM*,nt,10.2%
CCOC(=O)N1CCC(NS(=O)(=O)c2ccc(NC(C)=O)c(Cl)c2)CC1,23.1µM*,-11.8%,-46.4%,8.2µM*,-5.9%,-10.0%
CCOC(=O)C(C(=O)OCC)C1N=C(N)N=C2Oc3ccccc3N21 (stereo not drawn),-10.7%,10µM*,-39.6%,-15.3%,?,?
COc1ccc(Nc2nnc(-c3cc4cc(Cl)ccc4oc3=O)s2)cc1,14.1%,nt,4.0%,6.7%,nt,1.8%
CC(C)CN1CCCC(N2CCN(c3cccc(Cl)c3)CC2)C1 (stereo not drawn),1.7%,0.8%,-12.9%,-1.8%,13.6%,14.5%
Cc1ccc2c(c1)N(C(=O)CCC(=O)NC1CCCCCC1)CCO2,?,4.1%,-1.1%,?,0.4%,-0.8%
N=C1C(c2ccccc2)=C(O)CN1c1cccc(S(=O)(=O)NCc2ccco2)c1,-0.9%,-0.2%,27.0%,-0.8%,0.0%,-4.0%
O=C1C(=C2CCc3ccccc32)Cc2ccccc21,?,-7.2%,-28.8%,?,-0.9%,4.0%
CCOC(=O)C1(Cc2ccc(Cl)cc2)CCN(CCCn2cccn2)CC1,?,-10.5%,-24.4%,20.6µM*,-18.0%,3.3%
Clc1ccccc1CN1CCN(/N=C/c2ccncc2)CC1,13µM*,-1.0%,-19.4%,16.4µM*,0.2%,-10.5%
